From PubChem BioAssay
TDP1 cell noCPT: qHTS for Inhibitors of human tyrosyl-DNA phosphodiesterase 1 (TDP1): qHTS in cells in absence of CPT | DT40 Tdp1-/- hTDP1 cells, no CPT, ATP luminescence, 48 h | Potency, µM (doses to about 46.2 µM), for the others: at the highest dose activity change, negative = growth inhibition, hits mostly inhibitors | 420,000 compounds, 15% hits | AID 686978, 2013; also: potency is read from the fitted curve at half-maximal effect; nearly all actives have a fitted effect of over 55% in size
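DT40 Tdp1-/-;hTDP1 cells, no CPT (DMSO vehicle only), 400 cells/well; compounds pin-transferred; ≥48 hr, 37 °C; CellTiter-Glo 30 min RT dark, luminescence read.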
DT40 TDP1 CPT: DT40-hTDP1 cell growth loss with CPT. chicken DT40 Tdp1-/-;hTDP1 cells + 20 nM CPT, ATP luminescence, 48 h. AID 686979. Potency, µM (titrated, usually from 46.2 µM), for inactives: at the top dose activity change, negative = growth inhibition, actives largely listed as inhibitors. 420,000 compounds, 12% hits; also: potency is read from the fitted curve at half-maximal effect; nearly all actives have a fitted effect of over 55% in size
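Cell growth measured by CellTiter-Glo luminescence after a minimum 48 h, 37 C compound exposure with 20 nM CPT in Tdp1-knockout DT40 cells stably expressing hTDP1, seeded 400/well; qHTS titration format.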
IL1B secr inh: inhibitors of inflammasome signaling (IL-1 beta secretion); THP-1 LPS/ATP IL-1B secretion, AlphaLISA, 16 h; stronger effect = lower value; activity change, % at 57.5 µM; 360,000 compounds, 4.7% hits; AID 743279; in the data active = activity change below about -50%; inconclusive = mostly about -30% to -49%
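THP-1 cells pretreated 1 hr with compounds (up to 57.5 uM final), then stimulated with LPS (250 ng/mL final) plus ATP (1.25 mM final); secreted IL-1B measured by AlphaLISA after 16 hr, decreased signal indicating inhibition.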
HT1080 IDH1KD tx: kills HT-1080 cells with IDH1 knockdown; HT-1080 IDH1 knockdown viability, ATP luminescence, 48 h; Potency, µM (highest dose often 46.1 µM), without a hit: at the top dose activity, negative = toxicity, usual class: cytotoxic; 360,000 compounds, 2% hits; AID 686971;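 also: potency is read from the fitted curve at half-maximal effect; 0% = DMSO wells and -100% = cell-free medium wells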
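CellTiter-Glo luminescence after 48 h compound exposure at 37 degrees C of IDH1-knockdown HT-1080 cells in 5% FBS RPMI. %Activity scaled between DMSO wells and cell-free media wells, with curves fitted and assigned curve classes.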
HT1080NT lethal: kills 2HG-producing HT-1080-NT fibrosarcoma cells; HT-1080-NT fibrosarcoma viability, CellTiter-Glo ATP luminescence, 48 h; Potency, µM (titrated, usually from 46.1 µM), without a hit: top-dose activity, negative = less viability, hits mostly cytotoxic; 360,000 compounds, 1.6% hits;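 also: NT is the 2HG producing partner of a matched IDH1 knockdown line; potency is read from the fitted curve at half-maximal effect; 0% = DMSO-treated cells and -100% = media-only wells without cells; nearly all actives have a fitted effect of over 55% in size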
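Compounds were tested in concentration-response format on HT-1080-NT cells for 48 hours at 37 degrees C. Cell viability came from CellTiter-Glo luminescence; curves were classified by r2, response magnitude and activity.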
* = called active by the depositor; [ ] = dose if it differs, or a comment. This is a sample that favours compounds with a hit; in the whole collection about 19% have one here. Unless noted, calls follow the shape of the dose curve; as a rule, active = well fitted curve in the direction sought with a large enough effect; inconclusive = small, poorly fitted or top-dose-only effect, or another doubt; inactive = no such curve, though single readings can be large; an effect the other way counts as inactive or inconclusive. Unless noted, % is scaled to controls: 0 for no effect and ±100 for the full control effect.

Screening CC(C)CCC(O)(CCC(C)C)C(=O)NN1CCCCC1 returned TDP1 cell noCPT 0.1%, DT40 TDP1 CPT -24.8%, IL1B secr inh 17.2, HT1080 IDH1KD tx 8.2% and HT1080NT lethal 5.3%.
`O=C(Nc1ccc2oc(Cc3ccc(Cl)cc3)nc2c1)c1cccnc1` gave TDP1 cell noCPT inconclusive, DT40 TDP1 CPT inconclusive, IL1B secr inh -67.5*, HT1080 IDH1KD tx -12.4% and HT1080NT lethal inconclusive.
For CN1C(=O)C2(c3ccccc31)N(C)CC(c1ccccc1)C21SC(=S)N(Cc2ccco2)C1=O (stereo not drawn) the results were TDP1 cell noCPT 9.2µM*, DT40 TDP1 CPT inconclusive, IL1B secr inh -0.1, HT1080 IDH1KD tx 3.6% and HT1080NT lethal 6.2%.
Screening CCOC(=O)[C@@H]1[C@H]2COc3ccc(Br)cc3[C@@H]2N2C(=O)N(c3ccc(Cl)cc3)C(=O)[C@@]12C returned TDP1 cell noCPT 16.4µM*, DT40 TDP1 CPT 20.6µM*, IL1B secr inh -0.3, HT1080 IDH1KD tx -13.0% and HT1080NT lethal -14.4%.
Screening C[C@H](CO)N1C[C@H](C)[C@@H](CN(C)Cc2ccncc2)Oc2c(NC(=O)Cc3ccccc3)cccc2C1=O returned TDP1 cell noCPT inconclusive, DT40 TDP1 CPT inconclusive, IL1B secr inh 17.5, HT1080 IDH1KD tx 14.6µM* and HT1080NT lethal inconclusive.
Screening CCCCn1c(N)c(N(CCOC)C(=O)CCc2ccc(OC)cc2)c(=O)[nH]c1=O returned TDP1 cell noCPT -26.5%, DT40 TDP1 CPT 14.4%, IL1B secr inh 0.0, HT1080 IDH1KD tx 3.4% and HT1080NT lethal 7.9%.
`Cc1cc(Cl)ccc1OCc1cc(=O)n2c3c(sc2n1)CCCC3` gave TDP1 cell noCPT 0.2% and DT40 TDP1 CPT -0.4%.
Screening Cc1cccc(C)c1-n1nnnc1C(c1ccnc2ccccc12)N(CCN(C)C)Cc1ccccc1 (stereo not drawn) returned TDP1 cell noCPT inconclusive, DT40 TDP1 CPT inconclusive, IL1B secr inh inconclusive, HT1080 IDH1KD tx 20.6µM* and HT1080NT lethal 20.6µM*.
`O=C(COC(=O)c1ccc(F)cc1Cl)NC1CCS(=O)(=O)C1` (stereo not drawn) gave TDP1 cell noCPT -9.9%, DT40 TDP1 CPT 0.6%, IL1B secr inh -14.2, HT1080 IDH1KD tx -2.9% and HT1080NT lethal 8.4%.
Screening COc1ccc2ccc(O)c(CN(C)CC(=O)Nc3ccccc3C(F)(F)F)c2c1 returned TDP1 cell noCPT inconclusive, DT40 TDP1 CPT 20.6µM*, IL1B secr inh -23.2, HT1080 IDH1KD tx -29.9% and HT1080NT lethal inconclusive.
COc1ccc(S(=O)(=O)N2CCc3ccccc32)cc1C(=O)NCC(c1ccco1)N1CCCC1 (stereo not drawn) was read as TDP1 cell noCPT inconclusive, DT40 TDP1 CPT -24.9%, IL1B secr inh 16.2, HT1080 IDH1KD tx 0.0% and HT1080NT lethal 0.4%.
`Cc1ccccc1C1CC(c2ccc(F)cc2)Nc2nc(N)nn21` (stereo not drawn) gave TDP1 cell noCPT inconclusive, DT40 TDP1 CPT 20.6µM*, IL1B secr inh -0.4, HT1080 IDH1KD tx 0.5% and HT1080NT lethal -4.4%.
COC(=O)c1cccc(NC(=O)CCCOc2ccccc2)c1 was read as TDP1 cell noCPT -1.9%, DT40 TDP1 CPT -1.0%, IL1B secr inh 9.8, HT1080 IDH1KD tx -0.8% and HT1080NT lethal -2.7%.
Nc1nc(SCc2ccccc2)c2ncn(C3CCCCC3)c2n1 was read as TDP1 cell noCPT 29.1µM*, DT40 TDP1 CPT inconclusive, IL1B secr inh -78.5*, HT1080 IDH1KD tx -11.9% and HT1080NT lethal inconclusive.
`COCCn1c(SCC(=O)N2CCc3ccccc3C2)nc2ccccc2c1=O` gave TDP1 cell noCPT inconclusive, DT40 TDP1 CPT 20.6µM*, IL1B secr inh -1.8, HT1080 IDH1KD tx 8.1% and HT1080NT lethal -2.2%.
For COCCNC(=S)N/N=C(\C)c1ccc(C)c([N+](=O)[O-])c1 the results were TDP1 cell noCPT 1.46µM*, DT40 TDP1 CPT 1.3µM*, IL1B secr inh -65.2*, HT1080 IDH1KD tx -1.8% and HT1080NT lethal 7.1%.
For Cc1ccccc1C(=O)Nc1cccc(N)c1 the results were TDP1 cell noCPT 1.5%, DT40 TDP1 CPT 1.9%, IL1B secr inh -15.3, HT1080 IDH1KD tx 3.9% and HT1080NT lethal 2.2%.
